High-throughput results deposited in PubChem by several laboratories.
FadD28 binding – blocks FadD28 binding to the bisubstrate probe. AID 588549. inhibition, % at 12.5 µM. fluorescence polarization. 360,000 tested, 0.22% active; in the data active = inhibition above about 8.5%, passing the limit was not always enough
BioA inh – blocks M. tuberculosis BioA enzyme activity. 360,000 tested, 0.096% active. inhibition, % at 9.99 µM. purified M. tuberculosis BioA enzyme, plate reader; in the data active = inhibition above about 40%
GDH-TPI counter-1 – counter-screen for M. tuberculosis FBA inhibitors: GDH-TPI coupled enzymes; GDH-TPI coupled enzyme counterscreen, NADH absorbance; AID 588335; 360,000 tested, 1.2% active; inhibition, % at 4.8 µM; in the data active = inhibition above about 30%;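 note: 0% = DMSO wells and 100% = wells lacking the enzyme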
Mtb hypoxia rep – inhibitors of hypoxia-regulated fluorescent reporter in Mycobacterium tuberculosis; M. tuberculosis hypoxia-regulated fluorescent reporter, fluorescence; fluorescence inhibition, % (test concentration not listed); 300,000 tested, 0.1% active; AID 1159583; in the data active = fluorescence inhibition mostly above about 23%, no sharp cut-off; inactive = mostly below about 17%
FBA Mtb inh – inhibitors of M. tuberculosis fructose-bisphosphate aldolase; AID 588726; P9WQA3; 360,000 tested, 2.3% active; purified M. tuberculosis FBA, fluorescence read-out; inhibition, % at 1 µM;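 note: 0% = vehicle and 100% = reference inhibitor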
Target sequence (P9WQA3 whole entry, looked up): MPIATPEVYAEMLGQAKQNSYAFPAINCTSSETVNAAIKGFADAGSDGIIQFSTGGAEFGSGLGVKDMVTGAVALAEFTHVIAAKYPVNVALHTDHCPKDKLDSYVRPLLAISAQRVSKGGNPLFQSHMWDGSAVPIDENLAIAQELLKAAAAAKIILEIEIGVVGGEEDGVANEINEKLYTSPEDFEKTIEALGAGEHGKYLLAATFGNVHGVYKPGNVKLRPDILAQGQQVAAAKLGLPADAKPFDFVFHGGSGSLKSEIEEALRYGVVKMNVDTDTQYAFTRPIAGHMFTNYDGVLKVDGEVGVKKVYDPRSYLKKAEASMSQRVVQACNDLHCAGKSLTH
Mtb FBA confirm – confirmation of M. tuberculosis fructose-bisphosphate aldolase inhibitors; inhibition, % at 1 µM; shares compounds with FBA Mtb inh; 5,600 tested, 78% active; purified M. tuberculosis FBA, fluorescence read-out; AID 651616;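 note: 0% = vehicle wells and 100% = reference inhibitor wells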
GDH-TPI counter-2 – GDH-TPI inhibition counter-screen for FBA inhibitors | shares compounds with FBA Mtb inh | inhibition, % at 1 µM | 5,600 tested, 81% active | AID 652141 | GDH-TPI coupled enzyme counterscreen, fluorescence; in the data active = inhibition above about 10%
GDH-TPI dose – inhibits GDH-TPI coupling enzymes in dose response | shares compounds with FBA Mtb inh | GDH-TPI coupled enzyme assay, fluorescence, artifact counterscreen | IC50, µM | 170 tested, 79% active | AID 652145; call rule not given here
Active calls of the source: *. This is a sample that favours compounds with a hit; in the whole collection about 2.9% have one here. Cut-off read from the data, not from the text of the source, unless noted: active = inhibition above about 27%; inactive = the rest.

Results for CNC[C@@H]1Oc2ncc(-c3cccc(F)c3)cc2C(=O)N([C@H](C)CO)C[C@@H]1C ?
BioA inh: 3

What do the screens show for `C[C@@H]1CCCCO[C@H](CN(C)Cc2ccc3c(c2)OCO3)[C@@H](C)CN([C@@H](C)CO)C(=O)c2cc(NC(=O)Nc3ccc(F)cc3)ccc2O1`?
BioA inh: -1

What do the screens show for `COC(=O)c1c(-c2ccc(OC)cc2)sc2cc3c(cc12)OCO3`?
FadD28 binding: -4; BioA inh: -2; GDH-TPI counter-1: 8; FBA Mtb inh: 32*; Mtb FBA confirm: 72*; GDH-TPI counter-2: 77*

How did COCC(=O)Nc1ccc2c(c1)[C@@H]1C[C@@H](CC(=O)N3CCCCC3)O[C@@H](CO)[C@@H]1O2 do in these assays?
BioA inh: -2

How did C/C=C/c1ccc([C@H]2[C@@H](CO)N(C(=O)NC3CCCCC3)[C@H]2C#N)cc1 do in these assays?
BioA inh: 4

Results for CN(C)CCCn1c2c3ccccc3ccc2c2oc(=O)c3ccccc3c21 ?
FadD28 binding: -1; GDH-TPI counter-1: 6; FBA Mtb inh: 27*; Mtb FBA confirm: active; GDH-TPI counter-2: active

What do the screens show for `CC(C)NCC(O)Cn1c2c(c3ccccc31)CCc1c-2cnn1-c1ccccc1` (stereo not drawn)?
FadD28 binding: -4; BioA inh: 1; GDH-TPI counter-1: 7; FBA Mtb inh: 33*; Mtb FBA confirm: 8; GDH-TPI counter-2: 0

Results for COc1cc2cc(CN(CCCO)S(=O)(=O)c3ccccc3)c(=O)[nH]c2cc1OC ?
FadD28 binding: -4; BioA inh: 2; GDH-TPI counter-1: 37*; Mtb hypoxia rep: -1; FBA Mtb inh: 55*; Mtb FBA confirm: 2; GDH-TPI counter-2: -2

Results for Cc1ccc(-c2cc(-c3ccccc3)cc(-c3ccccc3)[n+]2-c2ccccc2C(=O)O)cc1 ?
FadD28 binding: -3; BioA inh: 2; GDH-TPI counter-1: 16; Mtb hypoxia rep: 21; FBA Mtb inh: 54*; Mtb FBA confirm: 10; GDH-TPI counter-2: 3

How did CC(C)CC(c1nnnn1C(C)C)N1CCN(c2cccc(Cl)c2)CC1 (stereo not drawn) do in these assays?
FadD28 binding: -3; BioA inh: 1; GDH-TPI counter-1: -5; FBA Mtb inh: 42*; Mtb FBA confirm: active; GDH-TPI counter-2: active

How did Cc1cccn2c(=O)c3cc(C(N)=S)c(=N)n(CCCN4CCOCC4)c3nc12 do in these assays?
FadD28 binding: -3; GDH-TPI counter-1: -1; Mtb hypoxia rep: -8; FBA Mtb inh: 57*; Mtb FBA confirm: 56*; GDH-TPI counter-2: 55*

What do the screens show for `Cc1ccccc1NC(=O)c1cccc2nc3ccccc3nc12`?
FadD28 binding: -2; BioA inh: -1; GDH-TPI counter-1: 6; FBA Mtb inh: -1

Results for O=C(NCc1ccco1)c1cccc(-c2ccc3nccn3c2)c1 ?
FadD28 binding: -2; BioA inh: 26; GDH-TPI counter-1: 5; FBA Mtb inh: 0

Results for O=C(C[C@@H]1C[C@@H]2c3cc(NC(=O)C4CCOCC4)ccc3O[C@@H]2[C@H](CO)O1)NCc1cccc(F)c1 ?
BioA inh: -2

Results for CC1CN(C(C)CO)C(=O)c2cccc(NS(=O)(=O)c3ccccc3)c2OC1CN(C)Cc1ccncc1 (stereo not drawn) ?
Mtb hypoxia rep: 11

How did CCOC(=O)CCSc1nc(C)c2cc(C)c(C)cc2n1 do in these assays?
FadD28 binding: -1; BioA inh: -6; GDH-TPI counter-1: -3; Mtb hypoxia rep: -7; FBA Mtb inh: 2

How did COc1ccc(OC)c(S(=O)(=O)Nc2ccc3c(c2)n(C)c(=O)n3C)c1 do in these assays?
FadD28 binding: 0; BioA inh: 1; GDH-TPI counter-1: 2; Mtb hypoxia rep: 0; FBA Mtb inh: 62*; Mtb FBA confirm: 140*; GDH-TPI counter-2: 93*

How did CCc1nnc(NC(=O)CSc2nc(C)c3c(c2C#N)CCCC3)s1 do in these assays?
FadD28 binding: -3; BioA inh: 4; GDH-TPI counter-1: 8; Mtb hypoxia rep: -2; FBA Mtb inh: 56*; Mtb FBA confirm: 4; GDH-TPI counter-2: 1

What do the screens show for `Cc1cc(C)c(C#N)c(N2CCCC2)n1`?
FadD28 binding: 1; BioA inh: 0; GDH-TPI counter-1: 13; Mtb hypoxia rep: 20; FBA Mtb inh: 30*; Mtb FBA confirm: 135*; GDH-TPI counter-2: 92*

Results for Cc1c(Cc2ccccc2)c(=O)oc2cc(OCC(=O)N[C@@H](Cc3ccccc3)C(=O)O)ccc12 ?
FadD28 binding: -4; BioA inh: 6; GDH-TPI counter-1: 10; FBA Mtb inh: 92*; Mtb FBA confirm: 165*; GDH-TPI counter-2: 136*

How did Cc1nc(-c2cccc(S(=O)(=O)N3CCCCC3)c2)cs1 do in these assays?
FadD28 binding: -4; GDH-TPI counter-1: -10; Mtb hypoxia rep: -12; FBA Mtb inh: 4

What do the screens show for `Cc1ccc(-n2nc3cc(C)c(N)cc3n2)cc1`?
FadD28 binding: 0; GDH-TPI counter-1: 9; Mtb hypoxia rep: 3; FBA Mtb inh: 16

Results for Cc1ccccc1-c1cnc2c(c1)C(=O)N([C@@H](C)CO)C[C@H](C)[C@H](CN(C)C(=O)c1cccnc1)O2 ?
BioA inh: 0

How did O=C(CSc1nc2ccccc2c(=O)[nH]1)Nc1ccccc1N1CCOCC1 do in these assays?
FadD28 binding: -3; GDH-TPI counter-1: 6; Mtb hypoxia rep: 15; FBA Mtb inh: 33*; Mtb FBA confirm: 97*; GDH-TPI counter-2: 77*

How did COc1ccc(S(=O)(=O)Nc2ccc3c(c2)C(=O)N([C@H](C)CO)C[C@@H](C)[C@H](CN(C)C(=O)NC(C)C)OCCCC[C@@H](C)O3)cc1 do in these assays?
BioA inh: -1

Results for O=C(NCc1ccncc1)C(=O)NN=Cc1cccnc1 ?
Mtb hypoxia rep: 6

How did CC1(C)Oc2ccc3ccc(=O)oc3c2CC1O (stereo not drawn) do in these assays?
FadD28 binding: -1; BioA inh: 0; GDH-TPI counter-1: 27; Mtb hypoxia rep: 7; FBA Mtb inh: 78*; Mtb FBA confirm: 80*; GDH-TPI counter-2: 69*

Results for CCOc1c2ccc(C(=O)NCCCCc3ccccc3)cc2nn1C ?
FadD28 binding: 0; BioA inh: -1; GDH-TPI counter-1: 10; Mtb hypoxia rep: 4; FBA Mtb inh: 60*; Mtb FBA confirm: 3; GDH-TPI counter-2: 0

Results for C=C(C)CN(CC)C(=O)CN1C(=O)NC2(CCc3ccccc32)C1=O (stereo not drawn) ?
FadD28 binding: 0; BioA inh: -1; GDH-TPI counter-1: 4; Mtb hypoxia rep: 10; FBA Mtb inh: 1
